Measured values taken from PubChem BioAssay (NCI).
About 79,000 compounds went through this panel and 15% of them were active in at least one assay; those are over-represented in the sample as a whole. The source made the active and inactive calls. No stated cut-off is given here; in the data, active means growth inhibition above about 70%; inactive means the rest.

Columns and labels:
[1] = NCI Yeast Anticancer Drug Screen. Data for the rad52 strain (AID 147);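 further: 0% = growth of vehicle-treated control cultures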; conditions: S. cerevisiae rad52 mutant growth inhibition, stronger effect = higher value
In short: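 Measured: yeast growth inhibition. System: strain with a defined DNA damage repair alteration. Reference: vehicle-treated control cultures.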

[2] = NCI Yeast Anticancer Drug Screen. Data for the wt1 strain (AID 149);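 further: 0% = growth of vehicle-treated wt1 cultures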; conditions: S. cerevisiae wt1 strain (SPY 50644) growth inhibition, stronger effect = higher value
In short: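 wt1 yeast, compound-treated; % growth inhibition vs vehicle control.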

[3] = NCI Yeast Anticancer Drug Screen. Data for the rad50EPP+ strain (AID 151);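 further: 0% = growth of vehicle-treated control cultures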; conditions: S. cerevisiae rad50 mutant strain, stronger effect = higher value
In short: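 One strain with a rad50 alteration (rad50EPP+) was compound-treated, its growth then compared to that of vehicle controls.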

[4] = NCI Yeast Anticancer Drug Screen. Data for the mgt1 strain (AID 153); conditions: S. cerevisiae mgt1 mutant growth inhibition, stronger effect = higher value
In short: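 After exposure of the mgt1 yeast mutant to compound, growth was measured and reported as inhibition compared with vehicle controls.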

[5] = NCI Yeast Anticancer Drug Screen. Data for the rad50 strain (AID 155);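 further: 0% = growth of vehicle-only cultures of the same strain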; conditions: S. cerevisiae rad50 strain growth inhibition, stronger effect = higher value
In short: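 Genetically altered yeast (DNA repair pathway); compound treatment; growth inhibition vs vehicle ctrl.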

[6] = NCI Yeast Anticancer Drug Screen. Data for the mec2-1 strain (AID 157); conditions: S. cerevisiae mec2-1 strain, stronger effect = higher value
In short: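 Test agents were screened against the mec2-1 yeast strain, with defined DNA repair or cell cycle alteration. Growth was scored as inhibition against vehicle-only controls.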

[7] = NCI Yeast Anticancer Drug Screen. Data for the rad14 strain (AID 159);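 further: 0% = growth of vehicle-treated control cultures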; conditions: S. cerevisiae rad14 strain growth inhibition, stronger effect = higher value
In short: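 Test compounds were applied to a repair-deficient yeast strain. Its growth was then compared with that of cultures given vehicle alone, and inhibition was expressed relative to those controls.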

[8] = NCI Yeast Anticancer Drug Screen. Data for the sgs1 mgt1 strain (AID 161);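 further: 0% = growth of cultures given vehicle only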; conditions: S. cerevisiae sgs1 mgt1 strain, stronger effect = higher value
In short: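 Genetically altered yeast, compound exposure, growth inhibition relative to vehicle.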

[9] = NCI Yeast Anticancer Drug Screen. Data for the CLN2oe strain (AID 163);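 further: 0% = growth of vehicle-only control cultures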; conditions: S. cerevisiae CLN2oe strain, stronger effect = higher value
In short: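 Here, growth inhibition in a cell-cycle-altered yeast strain after compound exposure was quantified against vehicle control growth.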

[10] = NCI Yeast Anticancer Drug Screen. Data for the cln2 rad14 strain (AID 165);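 further: 0% = growth equal to vehicle treated cultures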; conditions: S. cerevisiae cln2 rad14 strain, stronger effect = higher value
In short: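 Growth of compound-exposed yeast (cln2 rad14 genotype) measured and expressed as inhibition relative to vehicle.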

[11] = NCI Yeast Anticancer Drug Screen. Data for the bub3 strain (AID 167); conditions: S. cerevisiae bub3 mutant strain, stronger effect = higher value
In short: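 Yeast carrying a defined mutation is treated with each compound, and growth is compared with that of vehicle-exposed cells to give inhibition.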

[12] = NCI Yeast Anticancer Drug Screen. Data for the wt2 strain (AID 169);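 further: 0% = growth of vehicle-treated yeast cultures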; conditions: S. cerevisiae wt2 strain growth inhibition, stronger effect = higher value
In short: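 Genetically defined yeast strains from a DNA-repair/cell-cycle panel were used. Compound-exposed yeast growth was measured, and the inhibition was calculated relative to vehicle treatment.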

[13] = NCI Yeast Anticancer Drug Screen. Data for the mlh1 strain (AID 171);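 further: 0% = growth of vehicle-treated control cultures of the same strain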; conditions: S. cerevisiae mlh1 strain growth inhibition, stronger effect = higher value
In short: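 Here the genetically defined yeast mutant is grown with each compound, and the extent to which its growth falls below that of vehicle-exposed cells is reported.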

[14] = NCI Yeast Anticancer Drug Screen. Data for the sgs1 strain (AID 173);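 further: 0% = growth of vehicle-only control cultures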; conditions: S. cerevisiae sgs1 mutant, stronger effect = higher value
In short: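 Relative growth inhibition, referenced to vehicle, was determined in a yeast strain with a defined alteration affecting DNA damage repair or cell cycle control after compound exposure.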

[15] = NCI Yeast Anticancer Drug Screen. Data for the mlh1 rad18 strain (AID 175); conditions: S. cerevisiae mlh1 rad18 strain growth inhibition, stronger effect = higher value
In short: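 In this whole-cell yeast screen, a strain with altered DNA damage repair is challenged with compound, and its growth is measured against matched vehicle-treated controls.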

[16] = NCI Yeast Anticancer Drug Screen. Data for the rad18 strain (AID 177); conditions: S. cerevisiae rad18 mutant growth inhibition, stronger effect = higher value
In short: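 Screen uses a yeast strain with a defined lesion in DNA damage repair; compound effect is read as loss of growth compared to untreated vehicle cultures.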

[17] = at 5.0 µM (retest, dose inferred, filed as 0.5)
[18] = at 50.0 µM (retest, dose inferred, filed as 5.0)

Measured: growth inhibition

CCC(C)OC(=O)Nc1ccc(C)c(NC(=O)OC(C)CC)c1 (stereo unspecified)
active: [1]; at 100.0 µM 96% | [2]; at 100.0 µM 73% | [3]; at 100.0 µM 74% | [4]; at 100.0 µM 96% | [5]; [18] 76% | [5]; at 100.0 µM 96% | [6]; at 50.0 µM 76% | [6]; at 100.0 µM 90% | [7]; at 100.0 µM 94% | [8]; [18] 85% | [8]; at 50.0 µM 79.4% | [9]; at 100.0 µM 95% | [10]; [18] 74% | [10]; at 50.0 µM 80% | [11]; [18] 83% | [11]; at 50.0 µM 75% | [11]; at 100.0 µM 94% | [12]; at 100.0 µM 96% | [13]; at 100.0 µM 96% | [14]; at 100.0 µM 96% | [15]; [18] 89% | [15]; at 50.0 µM 79.5% | [16]; at 100.0 µM 96%
inactive: [1]; at 1.2 µM -1% | [1]; at 3.7 µM -1% | [1]; at 11.0 µM 3% | [1]; at 33.0 µM 9% | [2]; at 1.2 µM -3% | [2]; at 3.7 µM 0% | [2]; at 11.0 µM -5% | [2]; at 33.0 µM 2% | [3]; at 1.2 µM -2% | [3]; at 3.7 µM -5% | [3]; at 11.0 µM -1% | [3]; at 33.0 µM 11% | [4]; at 1.2 µM -2% | [4]; at 3.7 µM -2% | [4]; at 11.0 µM -1% | [4]; at 33.0 µM 1% | [5]; at 1.2 µM 1% | [5]; at 3.7 µM 1% | [5]; [17] 4% | [5]; at 11.0 µM 2% | [5]; at 33.0 µM 9% | [5]; at 50.0 µM 54% | [6]; at 1.2 µM -2% | [6]; at 3.7 µM 0% | [6]; [17] -11% | [6]; at 11.0 µM -2% | [6]; at 33.0 µM 2% | [6]; [18] 18% | [7]; at 1.2 µM 0% | [7]; at 3.7 µM 2% | [7]; at 11.0 µM 1% | [7]; at 33.0 µM 6% | [8]; [17] 1% | [9]; at 1.2 µM 3% | [9]; at 3.7 µM 2% | [9]; at 11.0 µM 7% | [9]; at 33.0 µM 22% | [10]; [17] -4% | [11]; at 1.2 µM -3% | [11]; at 3.7 µM -2% | [11]; [17] 2% | [11]; at 11.0 µM -3% | [11]; at 33.0 µM 4% | [12]; at 1.2 µM 0% | [12]; at 3.7 µM 1% | [12]; at 11.0 µM -2% | [12]; at 33.0 µM 6% | [13]; at 1.2 µM -1% | [13]; at 3.7 µM -3% | [13]; at 11.0 µM -5% | [13]; at 33.0 µM 2% | [14]; at 1.2 µM -5% | [14]; at 3.7 µM -5% | [14]; at 11.0 µM -5% | [14]; at 33.0 µM 9% | [15]; [17] 12% | [16]; at 1.2 µM -4% | [16]; at 3.7 µM -5% | [16]; at 11.0 µM -8% | [16]; at 33.0 µM 6%

CC(=O)OC1CC2C(C)(C)C(=O)C=C[C@]2(C)C2CCC3(C)C(=CCC3[C@H](CO)C[C@H](O)C(=O)C(C)(C)O)[C@]12C (stereo partly specified)
inactive: [1]; at 1.2 µM -7% | [1]; at 3.7 µM -4% | [1]; at 11.0 µM -3% | [1]; at 33.0 µM 11% | [2]; at 1.2 µM -26% | [2]; at 3.7 µM -17% | [2]; at 11.0 µM -31% | [2]; at 33.0 µM -21% | [3]; at 1.2 µM -34% | [3]; at 3.7 µM -35% | [3]; at 11.0 µM -39% | [3]; at 33.0 µM -39% | [3]; at 100.0 µM -31% | [4]; at 1.2 µM -26% | [4]; at 3.7 µM -34% | [4]; at 11.0 µM 53% | [5]; at 1.2 µM -5% | [5]; at 3.7 µM -18% | [5]; [17] -14% | [5]; at 11.0 µM -16% | [5]; at 33.0 µM 6% | [5]; [18] 23% | [5]; at 50.0 µM 44.9% | [5]; at 100.0 µM 62% | [6]; at 1.2 µM -56% | [6]; at 3.7 µM -56% | [6]; [17] -10% | [6]; at 11.0 µM -77% | [6]; at 33.0 µM -40% | [6]; [18] 12% | [6]; at 50.0 µM 42.8% | [6]; at 100.0 µM 53% | [7]; at 1.2 µM -42% | [7]; at 3.7 µM -46% | [7]; at 11.0 µM -29% | [7]; at 33.0 µM -5% | [8]; [17] 35% | [9]; at 1.2 µM -41% | [9]; at 3.7 µM -14% | [9]; at 11.0 µM -7% | [9]; at 33.0 µM 0% | [10]; [17] 32% | [10]; [18] 43% | [10]; at 50.0 µM 26.6% | [11]; at 1.2 µM -24% | [11]; at 3.7 µM -35% | [11]; [17] 13% | [11]; at 11.0 µM -41% | [11]; at 33.0 µM -29% | [11]; [18] 50% | [11]; at 50.0 µM 38.1% | [12]; at 1.2 µM -32% | [12]; at 3.7 µM -18% | [12]; at 11.0 µM 50% | [13]; at 1.2 µM -35% | [13]; at 3.7 µM -23% | [13]; at 11.0 µM 39% | [14]; at 1.2 µM -34% | [14]; at 3.7 µM -5% | [14]; at 11.0 µM 60% | [15]; [17] -6% | [15]; [18] 39% | [15]; at 50.0 µM 26.1% | [16]; at 1.2 µM -21% | [16]; at 3.7 µM -21% | [16]; at 11.0 µM -17% | [16]; at 33.0 µM 3%
active: [1]; at 100.0 µM 81% | [2]; at 100.0 µM 75% | [4]; at 33.0 µM 90% | [4]; at 100.0 µM 94% | [7]; at 100.0 µM 77% | [8]; [18] 93% | [8]; at 50.0 µM 88.8% | [9]; at 100.0 µM 82% | [11]; at 100.0 µM 78% | [12]; at 33.0 µM 86% | [12]; at 100.0 µM 95% | [13]; at 33.0 µM 86% | [13]; at 100.0 µM 92% | [14]; at 33.0 µM 87% | [14]; at 100.0 µM 93% | [16]; at 100.0 µM 74%
